Screens (PubChem BioAssay)
CHT inh = inhibitors of human choline transporter CHT; High affinity choline transporter 1 (Homo sapiens), Q9GZV3; CHT-expressing cells, membrane potential dye, choline response; hits give low values; B-score at 10 µM; 310,000 compounds, 0.86% hits; AID 488975, 2010;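 active = B-score over 3 SD under the library average, and starting fluorescence ratio not unusually high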;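 also: choline stimulus applied at its EC90 after an EC20 pre-addition; B-score computed on integrated fluorescence ratio after choline addition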
CHT allo act = CHT positive allosteric modulators, primary screen, cell-based, membrane potential dye, choline EC20 | High affinity choline transporter 1 (Homo sapiens), Q9GZV3 | CHT-expressing cells; hits give high values; LV-AA mutant CHT in HEK293 cells | B-score at 10 µM | 310,000 compounds, 0.49% hits;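 active = initial fluorescence not abnormally high and integrated response B-score, plate-corrected, over 3 SD above library mean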
ANO1 activ = TMEM16A chloride channel activators or potentiators, primary screen, cell-based, HTS | 340,000 compounds, 0.3% hits | Anoctamin-1 (Mus musculus), Q8BHY3 | B-score at 10 µM | HEK293 TMEM16A/YFP-H148Q/I152L, iodide quench fluorescence; hits give low values;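 active = fluorescence-ratio B-score plate-corrected deviation score at least 3 library SD below zero, with starting fluorescence score within 5 deviations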;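 also: channel opened by trigger with iodide after compound preincubation; score built on the fluorescence ratio of max minus min over baseline; more negative score means more quench and so TMEM16A activation or potentiation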
Target sequence (Q8BHY3 whole entry, looked up): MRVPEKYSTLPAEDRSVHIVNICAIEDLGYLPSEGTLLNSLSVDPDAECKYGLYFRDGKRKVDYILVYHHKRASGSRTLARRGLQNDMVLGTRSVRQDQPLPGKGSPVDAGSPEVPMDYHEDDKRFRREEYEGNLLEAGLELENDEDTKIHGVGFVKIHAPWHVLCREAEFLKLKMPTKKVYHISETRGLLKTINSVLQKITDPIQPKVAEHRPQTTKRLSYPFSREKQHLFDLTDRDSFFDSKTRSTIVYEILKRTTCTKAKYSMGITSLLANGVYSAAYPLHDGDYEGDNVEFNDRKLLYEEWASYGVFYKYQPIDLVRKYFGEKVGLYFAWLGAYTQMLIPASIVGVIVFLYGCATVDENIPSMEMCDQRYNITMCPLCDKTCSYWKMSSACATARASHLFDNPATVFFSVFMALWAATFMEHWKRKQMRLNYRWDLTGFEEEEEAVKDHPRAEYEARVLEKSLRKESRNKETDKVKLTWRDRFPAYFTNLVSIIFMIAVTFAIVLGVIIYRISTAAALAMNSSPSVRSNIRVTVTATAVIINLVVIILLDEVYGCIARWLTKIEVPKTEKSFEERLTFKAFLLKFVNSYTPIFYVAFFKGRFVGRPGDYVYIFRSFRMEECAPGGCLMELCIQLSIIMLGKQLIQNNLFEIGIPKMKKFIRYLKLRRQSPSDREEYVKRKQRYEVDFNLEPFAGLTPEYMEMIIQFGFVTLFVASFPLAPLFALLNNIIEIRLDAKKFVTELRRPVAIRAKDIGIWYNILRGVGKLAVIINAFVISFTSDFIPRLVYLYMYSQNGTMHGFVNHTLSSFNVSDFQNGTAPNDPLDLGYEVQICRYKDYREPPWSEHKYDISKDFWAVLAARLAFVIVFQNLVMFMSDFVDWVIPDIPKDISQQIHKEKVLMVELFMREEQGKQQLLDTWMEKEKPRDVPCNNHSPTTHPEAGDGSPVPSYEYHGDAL
ANO1 block = TMEM16A chloride channel inhibitors, primary screen, cell-based, HTS. AID 588511, 2011. HEK293 TMEM16A/YFP iodide influx fluorescence, ionomycin. 310,000 compounds, 1.2% hits. normalized B-score (activity score, 25-100; higher = stronger inhibition) at 10 µM;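 active = ratio plate-corrected score three or more library SD toward inhibition, starting fluorescence score within five deviations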;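 also: score derived from kinetic fluorescence span divided by baseline fluorescence per well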
CHT inh conf = CHT inhibitors, confirmation, cell-based, membrane potential dye, duplicate; CHT activity remaining % of control (hits give low values), % at 10 µM; CHT-expressing cells, choline membrane potential dye; LV-to-AA substituted CHT, HEK293 cells; 2,400 compounds, 70% hits; shares compounds with CHT inh;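 active = choline transporter activity left, mean of duplicates at 10 µM, below buffer-only control mean minus 3 SD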;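 also: depolarization triggered by choline at its EC90 following an EC20 pre-addition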
HEK293 CHT ctr = membrane potential effects in parental HEK293, counter-screen for CHT inhibitor project, cell-based, membrane potential dye. shares compounds with CHT inh. choline response; active = decrease or increase beyond buffer ±3SD. membrane potential ratio readout (active if shifted either direction beyond buffer ±3SD; no single direction) at 10 µM. 2,400 compounds, 4% hits. AID 493222, 2011;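 also: parental cells lack the transporter so any hit is non-specific; ratio is peak minus trough fluorescence over baseline after EC90 choline challenge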
Numbers stand for hits; n = inactive; x = no result shown. The list is not random: actives were taken first. Their share in the collection is about 2.4%.

SMILES | CHT inh | CHT allo act | ANO1 activ | ANO1 block | CHT inh conf | HEK293 CHT ctr
CCN(CC)CCNC(=O)c1cn(CC)c2ccc(S(=O)(=O)N(C)C)cc2c1=O | n | n | n | n | x | x
COc1ccc(C(=O)N2CCNC(=O)C2CC(=O)Nc2ccc(C)c(C)c2)cc1 (stereo not given) | n | n | n | n | x | x
Cc1ccc(C(C)C)c(OCCOCCN2CCNCC2)c1 | -6.91 | n | n | n | 21.7% | n
CN1CCN(S(=O)(=O)c2cccc(C(=O)NC3CCCc4ccccc43)c2)CC1 (stereo not given) | -5.6 | n | n | n | 51% | n
CSCC[C@H](NC(=O)C1CCN(S(=O)(=O)c2ccc(C)cc2)CC1)C(=O)NCc1ccco1 | n | n | n | n | x | x
CCn1cc(C(=O)O)c(=O)c2cc(Br)ccc21 | n | n | n | n | x | x
CN(C)CCCNC(=S)NCC(c1ccc(Cl)cc1Cl)c1c[nH]c2ccccc12 (stereo not given) | -5.76 | n | n | n | n | n
CC(C)CS(=O)(=O)C1=NSC2=NC(=O)/C(=C\c3ccc(OC(=O)c4ccco4)cc3)C(=N)N21 | -6.9 | n | n | n | 65% | n
CC(=O)N(C)c1ccc(NC(=O)C(Sc2ccccc2)c2ccccc2)cc1 (stereo not given) | -5.5 | n | n | n | 65% | n
O=C(NCc1ccccn1)C1CCCN(S(=O)(=O)c2cc(Cl)ccc2Cl)C1 (stereo not given) | x | x | n | x | x | x
COc1cc(OC)c2c(-c3ccccc3)cc(=O)oc2c1C(CCN1CCCC(C)C1)c1ccc(N(C)C)cc1 (stereo not given) | -6 | n | n | n | 54% | n
CC(NC(=O)c1cccc(S(=O)(=O)N2CCN(C)CC2)c1)C1CC2CCC1C2 (stereo not given) | -5.4 | n | n | n | 23% | n
CC(C)(C)CC(=O)NCCc1csc(-c2ccccc2)n1 | -5.3 | n | n | n | 55% | n
Cc1ccc(Nc2nc(N)c3ccccc3n2)cc1Cl | n | n | n | n | x | x
CCOc1ccc(/C=C2\SC(=S)N(NS(=O)(=O)c3ccccc3)C2=O)cc1OC | -5.82 | n | n | n | 56.1% | n
O=C(OCC(=O)N1CCCc2ccccc21)c1cnc(Cl)c(Cl)c1 | -5.67 | n | n | n | n | n
Cc1ccc(CN2CCNC(=O)C2CC(=O)N(C)Cc2cnccn2)cc1 (stereo not given) | n | n | n | n | x | x
CCOC(=O)C1=C(C)N=c2s/c(=C/c3cccc([N+](=O)[O-])c3O)c(=O)n2C1c1cc(OC)c(OC)c(OC)c1 (stereo not given) | -9.8 | n | n | n | 28% | n
O=C(O)CNS(=O)(=O)c1ccc2c(c1)C(=O)c1cc(S(=O)(=O)NCC(=O)O)ccc1-2 | n | n | n | n | x | x
CCCCC[C@H](O)/C=C/[C@@H]1[C@@H](C/C=C\CCCC(=O)O)[C@@H](O)C[C@H]1O | -5.89 | n | n | n | 32.8% | n
O=C(CSc1nnc(-c2ccc(Br)cc2)o1)N1CCN(C(=O)c2ccco2)CC1 | n | n | n | n | x | x
O=C1OCc2cc(NC(=O)C3COc4ccccc4O3)ccc21 (stereo not given) | n | n | n | n | x | x
CC(C)n1c(O)c(N=NC(=O)CNC(=O)Cc2ccc(Cl)cc2)c2ccccc21 | -8.01 | n | n | n | 35.5% | n
Cc1cc(C(=O)N/N=C/c2ccc3c(c2)OCO3)c(C)o1 | -7.09 | n | n | n | n | n
COc1ccc(Nc2nc3ccccc3n3nnnc23)cc1 | n | n | n | n | x | x
SMILES | CHT inh | CHT allo act | ANO1 activ | ANO1 block | CHT inh conf | HEK293 CHT ctr
C#CCOCCOCCOCCNc1nc(N2CCN(C(=O)CCCCCCCCCCNC(=O)[C@@H](CCC(=O)O)n3cc(CCCCCN)nn3)CC2)nc(N2CCN(C(=O)CCCCCCCCCCNC(=O)[C@H]([C@@H](C)CC)n3cc(CCCCCN)nn3)CC2)n1 | n | n | n | n | x | x
O=C(O)c1ccc(N=NNc2cccc([N+](=O)[O-])c2)cc1 | n | n | n | n | x | x
CC(C)(C)C(=O)NC(=S)NNC(=O)C(c1ccccc1)c1ccccc1 | -6.55 | n | n | 100 | 36.1% | n
CCOC(=O)C1CCN(C(=O)Cc2c(C(=O)O)n(C)c3ccccc23)CC1 | n | n | n | n | x | x
CCC(C)NC(=O)[C@H]1N2C(=O)c3c(ccc(OC)c3OC)C2SC1(C)C (stereo not given in full) | n | n | n | n | x | x
CCCN1Cc2cccc(C(=O)NCc3ccccc3OC)c2C1=O | -5.3 | n | n | n | 71% | n
CCOc1ccc(Br)cc1S(=O)(=O)N1CCCC1 | -5.07 | n | n | n | 66.8% | n
O=C(O)CSCC(=O)N1CCN(c2ccnc3cc(Cl)ccc23)CC1 | n | n | n | n | x | x
CCC1(C)Cc2c(sc3nnn(CC(=O)Nc4ccccc4C)c(=O)c23)CO1 (stereo not given) | n | n | n | n | x | x
CCOC(=O)Cc1csc(N/C(=N/S(=O)(=O)c2ccc(F)cc2F)c2ccccc2)n1 | -6.8 | n | n | n | 63% | n
O=C(NCc1cccnc1)c1ccc(COc2ccccc2Cl)o1 | -5.36 | n | n | n | 58.3% | n
CN(c1ccc(O)cc1)c1nc(-c2cccs2)cs1 | -5.1 | n | n | 25 | 70% | n
CCOc1ccc(/C=C2\SC(=S)N(NS(=O)(=O)c3ccc(C)cc3)C2=O)cc1OC | -6.1 | n | n | n | 60.0% | n
COC(=O)c1ccccc1NC(=O)CSc1nnnn1C1CCCCC1 | n | n | n | n | x | x
CC1CCCN(C(=O)Cn2nnc(-c3ccc(N(C)C)cc3)n2)C1 (stereo not given) | n | n | n | n | x | x
CCOC(=O)c1cn(CC(=O)Nc2ccc(CC)cc2)nn1 | n | n | n | n | x | x
COc1ccc(CNC(=O)C2CCN(C(=O)[C@@H](CC(C)C)NC(=O)OC(C)(C)C)CC2)cc1 | x | x | n | x | x | x
COc1cccc(-c2nnc(NC(=O)c3cccc(F)c3)o2)c1 | n | n | n | n | x | x
CC(=O)N1CCN(C(=O)c2cc(S(=O)(=O)NCc3ccccc3)ccc2C)CC1 | n | n | n | n | x | x
CCN(CC)CCNC(=O)c1cn(CC)c2ccc(S(=O)(=O)N3CCc4ccccc4C3)cc2c1=O | -8.1 | n | n | n | 28% | n
CCN(CC)C(=S)SCC(=O)Nc1ccc(S(N)(=O)=O)cc1 | -5.6 | n | n | n | n | n
COc1ccc(CCN2C(=O)N(c3ccc(OC)cc3)C(=O)C2CC(=O)Nc2ccccc2)cc1 (stereo not given) | n | n | n | n | x | x
Cc1nnc(SCC(=O)NNC(=O)c2ccccc2)n1Cc1ccccc1 | x | x | n | x | x | x
C#CCOCCOCCOCCNc1nc(N2CCN(C(=O)[C@H](CCCCN)n3cc(CN)nn3)CC2)nc(N2CCN(C(=O)[C@H](CO)n3cc([C@@H](N)C(C)C)nn3)CC2)n1 | x | x | n | x | x | x
Cc1cc(NC(=O)C2C3C(=O)N(c4cccnc4)C(C(=O)NC(C)(C)C)C34C=CC2(C)O4)no1 (stereo not given) | n | n | n | n | x | x
COc1ccc(C)cc1NC(=O)CN1CCN(c2ccccc2F)CC1 | -4.99 | n | n | n | n | n
Cc1ccc(C(=O)/C=C/C(=O)O)cc1 | -5.77 | n | n | n | 26.2% | n
